# Results from the supplement of paper PMC9254222.
# Whole data set: some 1,100 compounds, median “Renilla luciferase signal (cell health) relative to plate median” near 0.97, cut for the highest 2% near 1.6. The list comes from a sample in which the highest values are over-represented; it also holds similar structures and randomly drawn compounds.
# System: HEK293T (UBE3A T485A transfected, BAR Wnt reporter)
# Test: Renilla luciferase signal (cell health) relative to plate median (fold (linear ratio)); higher = higher Renilla signal
# Details: 24 h
# In short: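 Chemicals at 0.01–100 uM were left on transfected HEK293T cells for 24 h, after a four-hour wait following transfection. The cells held a BAR firefly luciferase Wnt reporter, TK-Renilla and an expression plasmid. Wnt activity, as the firefly/Renilla ratio from a Dual-Glo luciferase readout, and cell health, as raw Renilla, were median-centred within each plate. Results average four biological replicates.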
SMILES,Renilla luciferase signal (concentration: 0.1 uM),Renilla luciferase signal (concentration: 1 uM),Renilla luciferase signal (concentration: 10 uM),Renilla luciferase signal (concentration: 100 uM),Renilla luciferase signal (concentration: 0.01 uM)
CCCOC(=O)NCCCN(C)C.Cl [Propamocarb hydrochloride],0.992,0.949,0.972,1.17,0.977
CCN(CC)CCNc1ccc(CNC=O)c2sc3ccc(OC)cc3c(=O)c12,0.886,0.626,0.193,0.0173,
Oc1cc2ccccc2c2ccccc12 [9-Phenanthrol],1.08,1.05,1.01,0.0207,
Nc1ncn([C@@H]2O[C@H](CO)[C@@H](O)[C@H]2O)c(=O)n1 [5-azacytidine],0.572,0.391,0.138,0.596,0.936
CCCCCCCCCCCC(=O)OC [Methyl dodecanoate],0.884,0.792,0.85,0.89,
CCCCCCCC(=O)OC [Methyl octanoate],1.03,0.911,1.04,1.61,
O=C(O)c1cn(C2CC2)c2cc(N3CCNCC3)c(F)cc2c1=O [Ciprofloxacin],0.893,1.01,0.9,0.336,1.06
Nc1ccc2c(c1)C(=O)c1ccccc1C2=O [2-Aminoanthraquinone],1.16,0.898,0.829,0.621,
CC(=O)O[C@]1(C(C)=O)CC[C@H]2[C@@H]3C=C(Cl)C4=CC(=O)[C@@H]5C[C@@H]5[C@]4(C)[C@H]3CC[C@@]21C [Cyproterone acetate],1.06,0.965,0.849,0.603,
O=C(O)c1cc(/N=N/c2ccc(S(=O)(=O)Nc3ccccn3)cc2)ccc1O [Sulfasalazine],0.788,0.885,0.691,0.277,
CN(C)CCCN1c2ccccc2Sc2ccc(Cl)cc21.Cl [Chlorpromazine hydrochloride],1.17,1.23,1.24,0.575,
CCNc1nc(N)nc(Cl)n1 [Deisopropylatrazine],0.991,0.951,0.879,0.243,0.898
CN(C)[C@@H]1C(O)=C(C(N)=O)C(=O)[C@@]2(O)C(O)=C3C(=O)c4c(O)cccc4[C@@](C)(O)[C@H]3C[C@@H]12 [Tetracycline],0.672,0.805,0.694,1.7,
CCCCCCCCCCCCCCC [Pentadecane],0.808,0.899,0.973,1.16,
CC(=O)S[C@H](C(=O)N[C@H]1Cc2ccccc2[C@H]2CCC[C@@H](C(=O)O)N2C1=O)C(C)C [Ilepatril],0.879,0.836,0.857,1.53,
CC(=O)OC1C(=O)C2(C)C(O)CC3OCC3(OC(C)=O)C2C(OC(=O)c2ccccc2)C2(O)CC(OC(=O)C(O)C(NC(=O)c3ccccc3)c3ccccc3)C(C)=C1C2(C)C (stereo unspecified) [Taxol],0.104,0.111,0.131,0.0793,0.147
CCc1c(C(=O)NN2CCCCC2)nn(-c2ccc(Cl)cc2Cl)c1-c1ccc(Br)cc1 [Surinabant],1.06,1.07,0.127,0.363,
CCCC(=O)O [Butanoic acid],1.03,1.11,1.14,1.73,
Cc1nc(C)nc(N2C[C@@H](C)N(c3ccnc([C@@H](C)O)n3)[C@@H](C)C2)n1,0.951,1.05,1.15,1.28,
Cc1cc(NC(=O)C(=O)O)cc(C)c1Oc1ccc(O)c2c1CCC2,1.12,1.12,0.767,1.03,
"OCC(CO)(CBr)CBr [2,2-Bis(bromomethyl)-1,3-propanediol]",0.999,0.961,1.01,1.07,

SMILES,Renilla luciferase signal (concentration: 0.1 uM),Renilla luciferase signal (concentration: 1 uM),Renilla luciferase signal (concentration: 10 uM),Renilla luciferase signal (concentration: 100 uM),Renilla luciferase signal (concentration: 0.01 uM)
"Nc1cccc2c(N)cccc12 [1,5-Naphthalenediamine]",0.805,0.822,0.856,0.73,
NCc1cccc(C2CCN(C(=O)c3ccc(C#Cc4ccccc4F)o3)CC2)c1,1.16,0.989,1.04,1.31,
CCCCCCCCCCCCCCCCCC(=O)O [Octadecanoic acid],0.913,0.958,0.923,1.4,
"N[C@@H](Cc1cc(I)c(Oc2ccc(O)c(I)c2)c(I)c1)C(=O)O [3,5,3'-Triiodothyronine]",0.904,1.24,2.47,2.22,
Cc1cn([C@H]2C=C[C@@H](CO)O2)c(=O)[nH]c1=O [Stavudine],0.957,1.07,0.973,0.903,
Cn1c(=O)c2[nH]cnc2n(C)c1=O [Theophylline],0.944,0.973,0.911,1.09,
C[C@]12CC[C@@H]3c4ccc(O)cc4C[C@@H](CCCCCCCCCS(=O)CCCC(F)(F)C(F)(F)F)[C@H]3[C@@H]1CC[C@@H]2O (stereo partly specified) [Fulvestrant],1.07,1.04,1.09,0.48,
CC=Cc1ccc(O)c(OC)c1 [Isoeugenol],0.954,1.01,0.993,0.945,
C#C[C@]1(O)CC[C@H]2[C@@H]3CCC4=CC(=O)CC[C@@H]4[C@H]3CC[C@@]21C [Norethindrone],0.942,0.982,0.94,0.294,
CCCCN1C(=O)[C@@H]([C@H](O)C2CCCCC2)NC(=O)C12CCN(Cc1ccc(Oc3ccc(C(=O)O)cc3)cc1)CC2.Cl [Aplaviroc hydrochloride],0.995,1.01,1.04,2.23,
Cn1cc[nH]c1=S [Methimazole],0.331,0.23,0.141,2.27,
CC(C)(C)C(O)C(Cc1ccc(Cl)cc1)n1cncn1 (stereo unspecified) [Paclobutrazol],1.16,1.06,1.22,1.62,1.25
CCOC(=O)C(C)(C)Oc1ccc(Cl)cc1 [Clofibrate],0.962,1.02,1.17,1.38,
O=c1c(-c2ccc(O)cc2)coc2cc(O)cc(O)c12 [Genistein],0.604,0.77,0.58,1.01,0.617
"C=CCc1cc(S(=O)(=O)c2ccc(O)c(CC=C)c2)ccc1O [4,4'-Sulfonylbis[2-(prop-2-en-1-yl)phenol]]",1,1.11,1.34,0.0284,
CCc1cc(C2=C(C(=O)[O-])N(c3ccccc3C(F)(F)F)S(=O)(=O)c3ccccc32)cc2c1OCO2.[K+] [Fandosentan potassium salt],1.01,1.1,0.887,0.331,
Cc1ccc2oc(CN(Cc3ccccc3)C(=O)Nc3c(F)cc(F)cc3F)c(-c3ccc(Cl)cc3)c2c1,0.953,0.858,0.846,0.482,
O=c1ccc2ccccc2o1 [Coumarin],1.21,1.07,1.11,1.15,
Cc1cc(C=C2SC(=O)N(c3ccccc3)C2=O)c(C)n1-c1cccnc1,1.02,1.06,0.979,0.257,
COc1ccc(-c2ccc(=N)n(CCCC(=O)O)n2)cc1,0.914,0.864,0.935,1.38,0.946
CCCCCOC(=O)COc1cc(N2C(=O)C3=C(CCCC3)C2=O)c(F)cc1Cl [Flumiclorac-pentyl],0.9,1.01,0.974,1.62,0.938

SMILES,Renilla luciferase signal (concentration: 0.1 uM),Renilla luciferase signal (concentration: 1 uM),Renilla luciferase signal (concentration: 10 uM),Renilla luciferase signal (concentration: 100 uM),Renilla luciferase signal (concentration: 0.01 uM)
c1ccc2c(c1)ccc1ccccc12 [Phenanthrene],0.817,0.792,0.858,0.898,
Cc1c(C)c2c(c(C)c1O)CCC(C)(CCCC(C)CCCC(C)CCCC(C)C)O2 (stereo not drawn) [Vitamin E (alpha-tocopherol)],1.02,0.963,1.28,1.99,1.15
CC(C)CC(C=O)NC(=O)C(CC(C)C)NC(=O)C(CC(C)C)NC(=O)OCc1ccccc1 (stereo unspecified),0.675,0.0628,0.00775,0.00453,0.694
CCCCOC(=O)c1ccc(O)cc1 [Butylparaben],0.848,0.85,0.756,0.258,
CCNc1ccccc1 [N-Ethylaniline],1.01,0.97,1.08,1.17,
CN(C)CCOC(c1ccccc1)c1ccccc1.Cl [Diphenhydramine hydrochloride],0.825,0.842,0.836,0.491,
CCCCCCCC(=O)O [Octanoic acid],0.834,0.792,0.83,1.09,
"O=C1OC(=O)C2C3C=CC(C3)C12 (stereo unspecified) [2-Norbornene-5,6-dicarboxylic anhydride]",0.885,0.853,0.966,1.39,
CCCCCCC(C)OC(=O)COc1nc(F)c(Cl)c(N)c1Cl (stereo unspecified) [Fluroxypyr-meptyl],1.3,1.15,1.2,2.31,1.04
NC(=O)N/N=C/c1ccc([N+](=O)[O-])o1 [Nitrofurazone],1.03,1.13,1.44,0.334,
COCCOCCOC [Bis(2-methoxyethyl) ether],1.08,1.3,1.34,1.31,
CC(C)(C)c1cc(O)ccc1O [tert-Butylhydroquinone],0.651,0.859,0.989,0.227,
"c1ccc2occc2c1 [2,3-Benzofuran]",0.785,0.78,0.808,1.07,
O.O=C1[N-]S(=O)(=O)c2ccccc21.[Na+] [Sodium saccharin hydrate],1.05,1.15,1.35,1.71,
O=C1CCC(N2C(=O)c3ccccc3C2=O)C(=O)N1 (stereo unspecified) [Thalidomide],0.78,0.818,0.85,0.675,
COc1cccc(-c2ccc(/C=C\CN3CCCCCC3)cc2Cl)c1.Cl,1.01,1.16,1.14,2.06,
CNCc1cc(F)ccc1Oc1ccc(Cl)c(Cl)c1,0.817,0.874,0.723,0.0625,
Nc1ccc(S(=O)(=O)c2ccc(N)cc2)cc1 [Dapsone],1.03,1.07,1.2,1.03,
CN(C)[C@@H]1C(O)=C(C(N)=O)C(=O)[C@@]2(O)C(O)=C3C(=O)c4c(O)cccc4[C@@](C)(O)[C@H]3[C@H](O)[C@@H]12.Cl [Oxytetracycline hydrochloride],0.959,1.35,2.28,0.903,
